Reference: the antibiotic and cytotoxicity screens of Wong et al. (2023)
The campaign covered roughly 39,000 compounds. About 3,300 (8.5%) were called active. Many of the other results were omitted from the sample, so actives are more common in it than they were.

What follows are compounds tested on HepG2 (assay: cytotoxicity call (relative viability < 0.9)). Conditions: 10 µM.

Row | Compound | cytotoxicity call
1 | COC(=O)[C@H]1C2C(=O)N(C3CC3)C[C@]23C=C[C@H]1O3 (some centres undefined) | inactive
2 | O=C(C[C@H]1CC[C@@H]2[C@H](COC[C@@H](O)CN2CC2CCOCC2)O1)N1CCOCC1 | inactive
3 | CN(Cc1ccc(/C=C/C(=O)Nc2ccc(-c3cccs3)cc2N)cc1)CC12CC3CC(CC(C3)C1)C2 | inactive
4 | CC(=O)O[C@@]1(C)C[C@@H](O)[C@@H]2C=CO[C@@H](O[C@@H]3O[C@H](CO)[C@@H](O)[C@H](O)[C@H]3O)[C@@H]21 | inactive
5 | C[C@H]1[C@@H](O)[C@@H](C)\C=C/C=C\C=C/C=C\C=C/C=C\C=C/[C@@H](O[C@H]2O[C@H](C)[C@@H](O)[C@H](N)[C@@H]2O)C[C@H]2O[C@](O)(C[C@@H](O)C[C@@H](O)[C@@H](O)CC[C@@H](O)C[C@@H](O)CC(=O)O[C@H]1C)C[C@@H](O)[C@@H]2C(=O)O | inactive
6 | NCc1ccc2occc2c1 | inactive
7 | C=C1CCC2C(C)(CO)C(O)CCC2(C)C1CC=C1C(=O)OCC1O (centres undefined) | active
8 | CC(C)C1=CC2=CCC3C(C)(C(=O)O)CCCC3(C)C2CC1 (centres undefined) | inactive
9 | CCCN(C)C[C@H]1OCCCC[C@H](C)Oc2ccc(NC(=O)Nc3cccc4ccccc34)cc2C(=O)N([C@@H](C)CO)C[C@H]1C | inactive
10 | C[C@@H]1CN([C@H](C)CO)C(=O)c2cccc(NC(=O)CCCCCC(=O)Nc3ccccc3N)c2O[C@H]1CN(C)Cc1ccc(-c2ccccc2)cc1 | inactive
11 | Cc1ccccc1S(=O)(=O)N1C[C@H](O)COC[C@@H]2O[C@@H](CC(=O)N3CCC(Cc4ccccc4)CC3)CC[C@H]21 | inactive
12 | CC1CCC2C(C)C(OC(=O)CCC(=O)O)OC3OC4(C)CCC1C32OO4 (centres undefined) | active
13 | C[C@H]1CN([C@@H](C)CO)C(=O)Cc2cc(NC(=O)CCN3CCOCC3)ccc2O[C@H]1CN(C)S(=O)(=O)c1ccccc1 | inactive
14 | CC(=O)N1CC2(CCN(CC(=O)N3CCOCC3)CC2)C[C@@H]1C(=O)O | inactive
15 | CO[C@H]1CN(C)C(=O)c2cc(NC(=O)Nc3cccc(F)c3)ccc2OC[C@H](C)N(C(=O)Nc2c(C)noc2C)C[C@H]1C | inactive
16 | COc1ccc(NC(=O)Nc2ccc3c(c2)C(=O)N([C@@H](C)CO)C[C@@H](C)[C@@H](CN(C)C(=O)Nc2ccc(OC)cc2)OCCCC[C@H](C)O3)cc1 | inactive
17 | CO[C@@H]1CN(C)C(=O)c2cc(NS(C)(=O)=O)ccc2OC[C@H](C)N(C(=O)C2CCCCC2)C[C@H]1C | inactive
18 | CCOC(=O)Cc1c(C)[nH]c(=O)[nH]c1=O | inactive
19 | CC(C)NC(=O)N(C)C[C@H]1Oc2ccc(NC(=O)CCC(F)(F)F)cc2C(=O)N([C@H](C)CO)C[C@H]1C | inactive
20 | C[C@@H]1CCCCO[C@@H](CN(C)S(=O)(=O)c2cccs2)[C@@H](C)CN([C@H](C)CO)C(=O)c2cc(NC(=O)CCCCCC(=O)Nc3ccccc3N)ccc2O1 | inactive
21 | C[C@@H]1CN([C@H](C)CO)C(=O)c2cccc(NC(=O)c3ccncc3)c2O[C@H]1CN(C)Cc1ccncc1 | inactive
22 | C[C@H](CCC(=O)NCC(=O)NCCS(=O)(=O)O)[C@H]1CC[C@H]2[C@@H]3[C@H](O)C[C@@H]4C[C@H](O)CC[C@]4(C)[C@H]3C[C@H](O)[C@]12C | active
23 | Cc1ccc(S(=O)(=O)N2CCO[C@@H]2CNC(=O)C(=O)NCc2ccccn2)cc1 | inactive
24 | O=C(CCCCCNC(=O)OCc1ccc(CO[C@H]2C[C@@H](c3ccc(C(F)(F)F)cc3)C=C(C(=O)N3CCN(Cc4ccccc4)CC3)O2)cc1)NO | inactive
25 | COc1cccc(S(=O)(=O)Nc2ccc3c(c2)[C@@H]2C[C@@H](CC(=O)NCc4cccc(F)c4)O[C@H](CO)[C@@H]2O3)c1 | inactive
26 | C=C1C[C@@]23CC[C@@H]4[C@@](C)(CCC[C@@]4(C)C(=O)OC)[C@H]2CC[C@@H]1C3 | inactive
27 | CC(C)NC(=O)N[C@@H]1C=C[C@@H](CC(=O)O)O[C@H]1CO | inactive
28 | CCCN1CCC2(CC1)NC(=O)N(CC(=O)N1CCN(C(=O)OCC)CC1)C2=O | inactive
29 | Cc1cn(Cc2ccccc2)c(=O)[nH]c1=O | inactive
